PubChem BioAssay (Tox21)
Unmarked numbers belong to inactive results. Results filed as inconclusive are left out. A call without a number means that no potency is given here. The source made the active and inactive calls. Unless noted, calls follow the shape of the dose curve; as a rule, active = well fitted curve in the direction sought with a large enough effect in the repeat runs; inconclusive = weak or mixed curves; inactive = no such curve, though single readings can be large; an effect the other way counts as inactive or inconclusive.

How the values were obtained:
[1] = target: Thyrotropin-releasing hormone receptor (Homo sapiens) (UniProt P34981); assay: qHTS assay to identify small molecule agonists of the thyrotropin-releasing hormone receptor (TRHR) signaling pathway (AID 1346891; calls by dose curve; also: series mostly up to about 58 µM)
In short: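 Intracellular calcium rise, read as fluorescence every second for 3 min, served as the agonist signal in dye-loaded HEK293 cells expressing TRHR; each compound ran at 15 concentrations in triplicate.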

[2] = Human pregnane X receptor (PXR) small molecule agonists, qHTS cell viability counter screen (AID 1346977); also: nearly all actives have a fitted effect of over 50% in size; also: potency is read from the fitted curve at half-maximal effect
In short: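 PXR-Luc HepG2, 2,000 cells/well, 5% charcoal-stripped FBS; 5hr settle; cpd 24hr, 37C/5% CO2; CellTiter-Fluor at 23hr, read 1hr later (fluorescence).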

[3] = Caspase-3/7 induction in HepG2 cells by small molecules, qHTS assay (AID 1346978); also: nearly all actives have a fitted effect of over 15% in size
In short: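 Wild-type HepG2 cells, 2,000/well, settled 5 hr at 37 C and 5% CO2, then compound-treated for 17 hr; caspase-3/7 activity read by luminescent Caspase-Glo 3/7 after 30 min at room temperature.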

[4] = Caspase-3/7 induction in CHO-K1 cells by small molecules, qHTS cell viability counter screen (AID 1346979); also: nearly all actives have a fitted effect of over 35% in size; also: potency is read from the fitted curve at half-maximal effect
In short: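 Cells (CHO-K1, wild type) are plated at 1,500 per well and incubated 5hr. Test compounds in DMSO are then pinned in, followed by 16hr at 37C and 5% CO2. Viability is read by CellTiter-Fluor fluorescence after 1hr.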

[5] = Caspase-3/7 induction in CHO-K1 cells by small molecules, qHTS assay (AID 1346980); also: nearly all actives have a fitted effect of over 15% in size
In short: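 Wild-type CHO-K1 cells exposed to compounds for 17hr at 37 C, 5% CO2. Caspase-3/7 activity then measured by Caspase-Glo 3/7 luminescence after 30min at room temperature.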

[6] = target: Nuclear receptor subfamily 1 group I member 2 (Homo sapiens) (UniProt O75469); assay: Human pregnane X receptor (PXR) small molecule agonists, qHTS assay (AID 1346982); also: nearly all actives have a fitted effect of over 35% in size; also: potency is read from the fitted curve at half-maximal effect
In short: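 Luciferase signal from ONE-Glo (30 min, room temperature) measured activation of hPXR-driven CYP3A4 reporter expression in PXR-Luc HepG2 cells treated with compounds for 24 hr at 37 C.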

[7] = target: Nuclear receptor subfamily 1 group I member 2 (Homo sapiens) (UniProt O75469); assay: CYP3A4 induction through human pregnane X receptor (PXR) by small molecules, qHTS assay (AID 1346984); also: nearly all actives have a fitted effect of over 40% in size; also: potency is read from the fitted curve at half-maximal effect
In short: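 Luminescence readout: luciferase signal after One-Glo (30 min, room temperature), following 3 h at 37C with 3uM final Luciferin-IPA P450 substrate. Cells were DPX-2 (HepG2, PXR/CYP3A4-luc co-transfected) dosed for 24 h.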

[8] = target: Nuclear receptor subfamily 1 group I member 2 (Homo sapiens) (UniProt O75469); assay: Human pregnane X receptor (PXR) activation by small molecules, qHTS assay (AID 1346985); also: potency is read from the fitted curve at half-maximal effect; nearly all actives have a fitted effect of over 40% in size
In short: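 DPX-2 cells (HepG2 co-transfected with a PXR response element and a CYP3A4-promoter luciferase construct) were seeded at 2,000 per well, rested 5 hr at 37C, then exposed to DMSO-dissolved compounds for 24 hr. Activation was read as luciferase luminescence.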

[9] = target: Cytochrome P450 2D6 (Homo sapiens) (UniProt P10635); assay: Cytochrome P450 Family 2 Subfamily D Member 6 (CYP2D6) small molecule antagonists: luciferase reporter qHTS assay (AID 1671196); also: nearly all actives have a fitted effect of over 50% in size; also: potency is read from the fitted curve at half-maximal effect
In short: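 Read-out is luminescence from luciferin formed by CYP2D6 turnover of a proluciferin substrate, recorded as relative luminescence units. Reactions ran 1 h at room temperature after NADPH regeneration solution was added.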

[10] = target: Cytochrome P450 2C19 (Homo sapiens) (UniProt P33261); assay: Cytochrome P450 Family 2 Subfamily C Member 19 (CYP2C19) small molecule antagonists: luciferase reporter qHTS assay (AID 1671197); also: nearly all actives have a fitted effect of over 65% in size; also: potency is read from the fitted curve at half-maximal effect
In short: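 Relative luminescence units recorded 20 min after the detection reagent stopped a 1 h, 37C CYP2C19 reaction on proluciferin substrate, which was started by NADPH regeneration following 10 min room-temperature compound preincubation; ketoconazole positive control.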

[11] = target: Cytochrome P450 2C9 (Homo sapiens) (UniProt P11712); assay: Cytochrome P450 Family 2 Subfamily C Member 9 (CYP2C9) small molecule antagonists: luciferase reporter qHTS assay (AID 1671198); also: nearly all actives have a fitted effect of over 50% in size; also: potency is read from the fitted curve at half-maximal effect
In short: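 P450-Glo proluciferin substrate with CYP2C9 enzyme; 10 min RT preincubation, then NADPH regeneration 1 h at 37C; luciferin detection reagent 20 min RT, luminescence in relative luminescence units.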

[12] = target: Cytochrome P450 1A2 (Homo sapiens) (UniProt P05177); assay: Cytochrome P450 Family 1 Subfamily A Member 2 (CYP1A2) small molecule antagonists: luciferase reporter qHTS assay (AID 1671199); also: nearly all actives have a fitted effect of over 50% in size; also: potency is read from the fitted curve at half-maximal effect
In short: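 P450-Glo CYP1A2, 1536-well qHTS: enzyme/proluciferin substrate + cpd (DMSO), 10 min RT; NADPH regen, 1 h RT; detection reagent, 20 min; luminescence, RLU.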

[13] = target: Voltage-gated inwardly rectifying potassium channel KCNH2 (Homo sapiens) (UniProt Q12809); assay: Human Ether-a-go-go-Related Gene (hERG) channel small molecule antagonists: fluorescence cell-based qHTS assay (AID 1671200)
In short: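 Channel function was assessed by thallium flux. Cells seeded the previous day and kept at 37 C took up FluxOR II dye over 1 h in the dark at room temperature, then sat another 10 min before stimulation.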

[14] = Caspase-3/7 induction in HepG2 cells by small molecules, qHTS cell viability counter screen (AID 1346981); also: nearly all actives have a fitted effect of over 30% in size; also: potency is read from the fitted curve at half-maximal effect
In short: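 HepG2, WT, 2,000 cells/well; 5 hr pre-incubation 37 C/5% CO2; compound pin-transferred from DMSO; 16 hr exposure; CellTiter-Fluor, 1 hr; fluorescence read.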

[15] = target: Cytochrome P450 3A4 (Homo sapiens) (UniProt P08684); assay: Cytochrome P450 Family 3 Subfamily A Member 4 (CYP3A4) small molecule antagonists: luciferase reporter qHTS assay (AID 1671201); also: nearly all actives have a fitted effect of over 50% in size; also: potency is read from the fitted curve at half-maximal effect
In short: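 Compounds in DMSO were pin-transferred onto CYP3A4 enzyme-substrate mix and held 10 min at room temperature. NADPH regenerating solution started the reaction for 1 h; luciferin detection reagent stopped it, and luminescence was read after 20 min.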

[16] = target: Nuclear receptor subfamily 1 group I member 2 (Rattus norvegicus) (UniProt Q9R1A7); assay: Rat pregnane X receptor (rPXR) activation by small molecules, qHTS assay (AID 1346983); conditions: rPXR luciferase reporter cells, One-Glo luminescence, 24 h; max activation: active compounds read high; also: nearly all actives have a fitted effect of over 20% in size
In short: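 Cell-based rPXR activation assay: rPXR cells, 2,000 per well, rested 5hr at 37 C, then exposed to compounds in DMSO for 24 hr at 37 C. Luciferase activity read by One-Glo luminescence after 30 min at room temperature.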

Voltage-gated inwardly rectifying potassium channel KCNH2 (Homo sapiens), sequence (Q12809 whole entry, looked up): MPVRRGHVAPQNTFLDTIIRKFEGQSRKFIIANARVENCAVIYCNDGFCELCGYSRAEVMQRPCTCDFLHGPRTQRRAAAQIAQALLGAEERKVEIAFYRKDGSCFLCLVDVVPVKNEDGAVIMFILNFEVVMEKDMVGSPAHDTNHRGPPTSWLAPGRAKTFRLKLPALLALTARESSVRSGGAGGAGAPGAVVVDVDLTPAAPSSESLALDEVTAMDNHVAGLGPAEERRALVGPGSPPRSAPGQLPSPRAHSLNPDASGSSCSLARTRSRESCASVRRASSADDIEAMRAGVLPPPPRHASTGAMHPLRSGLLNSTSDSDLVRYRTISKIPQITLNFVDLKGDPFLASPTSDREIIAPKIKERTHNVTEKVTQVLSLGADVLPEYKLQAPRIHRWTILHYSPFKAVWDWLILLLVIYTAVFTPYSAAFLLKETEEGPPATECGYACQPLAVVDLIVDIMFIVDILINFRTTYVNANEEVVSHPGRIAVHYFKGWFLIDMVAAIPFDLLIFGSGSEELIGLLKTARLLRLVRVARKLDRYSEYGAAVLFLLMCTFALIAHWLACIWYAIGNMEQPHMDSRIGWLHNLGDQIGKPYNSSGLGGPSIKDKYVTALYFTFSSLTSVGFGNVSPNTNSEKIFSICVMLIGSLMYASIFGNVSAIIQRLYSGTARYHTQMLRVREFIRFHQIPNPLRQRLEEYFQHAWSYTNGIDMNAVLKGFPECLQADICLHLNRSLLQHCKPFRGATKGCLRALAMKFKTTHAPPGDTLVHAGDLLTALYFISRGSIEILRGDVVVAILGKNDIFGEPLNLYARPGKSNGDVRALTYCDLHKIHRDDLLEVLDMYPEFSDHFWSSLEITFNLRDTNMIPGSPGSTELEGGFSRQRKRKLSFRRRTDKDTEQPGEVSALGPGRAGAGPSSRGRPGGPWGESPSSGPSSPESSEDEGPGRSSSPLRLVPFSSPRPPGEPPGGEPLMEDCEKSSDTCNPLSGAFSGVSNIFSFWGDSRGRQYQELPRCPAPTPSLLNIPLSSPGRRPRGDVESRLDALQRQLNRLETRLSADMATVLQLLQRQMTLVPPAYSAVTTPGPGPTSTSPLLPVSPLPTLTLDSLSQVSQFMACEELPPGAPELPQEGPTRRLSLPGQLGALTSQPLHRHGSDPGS
Cytochrome P450 2C19 (Homo sapiens), sequence (P33261 whole entry, looked up): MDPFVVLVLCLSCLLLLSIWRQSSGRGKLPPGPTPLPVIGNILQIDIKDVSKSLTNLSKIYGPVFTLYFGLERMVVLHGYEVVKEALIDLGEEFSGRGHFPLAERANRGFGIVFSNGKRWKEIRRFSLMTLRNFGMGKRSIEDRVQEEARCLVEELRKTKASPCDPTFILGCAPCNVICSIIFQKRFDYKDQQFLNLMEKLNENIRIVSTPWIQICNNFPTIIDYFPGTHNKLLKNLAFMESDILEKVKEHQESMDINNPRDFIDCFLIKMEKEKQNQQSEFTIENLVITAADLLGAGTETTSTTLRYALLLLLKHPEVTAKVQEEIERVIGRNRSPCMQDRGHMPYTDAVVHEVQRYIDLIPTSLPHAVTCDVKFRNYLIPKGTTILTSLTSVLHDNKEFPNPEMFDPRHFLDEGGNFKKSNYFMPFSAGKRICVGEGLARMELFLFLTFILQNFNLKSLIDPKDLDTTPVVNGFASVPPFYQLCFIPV
Cytochrome P450 2C9 (Homo sapiens), sequence (P11712 whole entry, looked up): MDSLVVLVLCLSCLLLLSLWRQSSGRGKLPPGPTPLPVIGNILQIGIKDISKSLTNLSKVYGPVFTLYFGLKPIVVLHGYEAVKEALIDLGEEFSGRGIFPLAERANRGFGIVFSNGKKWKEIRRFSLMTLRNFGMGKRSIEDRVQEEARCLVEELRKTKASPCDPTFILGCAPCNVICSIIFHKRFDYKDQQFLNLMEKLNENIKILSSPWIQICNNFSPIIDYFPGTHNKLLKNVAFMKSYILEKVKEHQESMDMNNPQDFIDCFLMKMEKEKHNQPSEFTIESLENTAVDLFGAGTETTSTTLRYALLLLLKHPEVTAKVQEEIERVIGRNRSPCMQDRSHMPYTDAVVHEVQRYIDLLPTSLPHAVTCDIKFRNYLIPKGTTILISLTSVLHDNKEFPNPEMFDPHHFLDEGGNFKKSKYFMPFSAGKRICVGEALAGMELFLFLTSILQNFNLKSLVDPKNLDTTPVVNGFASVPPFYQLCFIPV
Cytochrome P450 3A4 (Homo sapiens), sequence (P08684 whole entry, looked up): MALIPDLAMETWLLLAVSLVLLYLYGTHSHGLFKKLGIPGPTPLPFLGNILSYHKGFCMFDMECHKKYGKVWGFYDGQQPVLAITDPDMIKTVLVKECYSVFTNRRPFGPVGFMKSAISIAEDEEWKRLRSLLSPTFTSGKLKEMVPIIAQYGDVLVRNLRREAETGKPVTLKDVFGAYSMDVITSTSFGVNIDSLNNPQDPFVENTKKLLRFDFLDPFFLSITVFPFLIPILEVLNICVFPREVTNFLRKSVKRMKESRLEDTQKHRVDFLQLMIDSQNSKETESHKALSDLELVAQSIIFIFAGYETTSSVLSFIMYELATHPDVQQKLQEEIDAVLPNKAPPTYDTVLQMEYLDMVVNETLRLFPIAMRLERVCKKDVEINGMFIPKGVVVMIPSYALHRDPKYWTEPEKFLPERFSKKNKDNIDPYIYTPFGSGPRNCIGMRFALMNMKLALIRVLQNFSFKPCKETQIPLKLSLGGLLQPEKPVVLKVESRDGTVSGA
Thyrotropin-releasing hormone receptor (Homo sapiens), sequence (P34981 whole entry, looked up): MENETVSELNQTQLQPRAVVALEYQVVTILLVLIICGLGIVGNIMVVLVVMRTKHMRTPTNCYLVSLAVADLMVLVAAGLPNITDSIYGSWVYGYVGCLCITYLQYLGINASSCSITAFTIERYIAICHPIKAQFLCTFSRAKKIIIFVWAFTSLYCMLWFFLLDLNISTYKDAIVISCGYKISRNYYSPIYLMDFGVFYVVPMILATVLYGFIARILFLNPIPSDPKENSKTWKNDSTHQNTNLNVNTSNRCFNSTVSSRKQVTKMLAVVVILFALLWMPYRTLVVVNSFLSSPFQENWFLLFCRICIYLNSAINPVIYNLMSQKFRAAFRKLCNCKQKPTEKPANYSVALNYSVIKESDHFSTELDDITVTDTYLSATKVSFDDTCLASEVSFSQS
Cytochrome P450 2D6 (Homo sapiens), sequence (P10635 whole entry, looked up): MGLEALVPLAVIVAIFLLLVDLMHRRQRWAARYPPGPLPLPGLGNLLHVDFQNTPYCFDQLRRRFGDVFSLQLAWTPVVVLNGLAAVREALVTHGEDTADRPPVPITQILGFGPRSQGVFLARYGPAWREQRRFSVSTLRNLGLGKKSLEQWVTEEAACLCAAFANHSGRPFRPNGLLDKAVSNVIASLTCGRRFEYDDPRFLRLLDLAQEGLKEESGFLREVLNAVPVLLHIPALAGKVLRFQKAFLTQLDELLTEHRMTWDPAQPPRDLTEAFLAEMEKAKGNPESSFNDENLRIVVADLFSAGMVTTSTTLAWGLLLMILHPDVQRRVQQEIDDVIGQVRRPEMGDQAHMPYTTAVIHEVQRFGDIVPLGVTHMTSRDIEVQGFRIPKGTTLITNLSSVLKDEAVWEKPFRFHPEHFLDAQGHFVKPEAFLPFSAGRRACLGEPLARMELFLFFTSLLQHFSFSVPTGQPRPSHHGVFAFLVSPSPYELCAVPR
Cytochrome P450 1A2 (Homo sapiens), sequence (P05177 whole entry, looked up): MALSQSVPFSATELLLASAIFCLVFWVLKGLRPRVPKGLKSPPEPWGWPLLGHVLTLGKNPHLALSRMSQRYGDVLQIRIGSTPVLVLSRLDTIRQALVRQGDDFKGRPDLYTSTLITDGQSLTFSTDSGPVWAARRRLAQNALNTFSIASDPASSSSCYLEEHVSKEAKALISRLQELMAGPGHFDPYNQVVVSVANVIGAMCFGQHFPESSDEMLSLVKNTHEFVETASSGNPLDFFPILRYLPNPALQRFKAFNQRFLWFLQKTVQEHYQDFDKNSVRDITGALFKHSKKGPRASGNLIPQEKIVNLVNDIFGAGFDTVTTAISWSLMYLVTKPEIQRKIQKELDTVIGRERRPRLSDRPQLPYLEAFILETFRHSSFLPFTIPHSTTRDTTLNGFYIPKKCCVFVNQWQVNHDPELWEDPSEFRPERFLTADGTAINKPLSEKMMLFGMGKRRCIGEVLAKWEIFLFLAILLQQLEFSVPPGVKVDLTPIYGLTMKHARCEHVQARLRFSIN
Nuclear receptor subfamily 1 group I member 2 (Homo sapiens), sequence (O75469 whole entry, looked up): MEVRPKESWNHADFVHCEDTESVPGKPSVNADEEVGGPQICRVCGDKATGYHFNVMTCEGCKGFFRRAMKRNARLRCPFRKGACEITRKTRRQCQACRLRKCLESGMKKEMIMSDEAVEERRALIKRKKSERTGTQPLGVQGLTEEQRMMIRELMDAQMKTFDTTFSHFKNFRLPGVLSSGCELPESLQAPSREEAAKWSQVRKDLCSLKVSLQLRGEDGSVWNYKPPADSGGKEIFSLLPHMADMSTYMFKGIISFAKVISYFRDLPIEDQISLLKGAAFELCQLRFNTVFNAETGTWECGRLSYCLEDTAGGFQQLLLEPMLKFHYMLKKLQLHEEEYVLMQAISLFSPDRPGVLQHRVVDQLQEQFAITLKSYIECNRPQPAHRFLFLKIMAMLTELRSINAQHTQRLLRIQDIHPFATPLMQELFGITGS
Nuclear receptor subfamily 1 group I member 2 (Rattus norvegicus), sequence (Q9R1A7 whole entry, looked up): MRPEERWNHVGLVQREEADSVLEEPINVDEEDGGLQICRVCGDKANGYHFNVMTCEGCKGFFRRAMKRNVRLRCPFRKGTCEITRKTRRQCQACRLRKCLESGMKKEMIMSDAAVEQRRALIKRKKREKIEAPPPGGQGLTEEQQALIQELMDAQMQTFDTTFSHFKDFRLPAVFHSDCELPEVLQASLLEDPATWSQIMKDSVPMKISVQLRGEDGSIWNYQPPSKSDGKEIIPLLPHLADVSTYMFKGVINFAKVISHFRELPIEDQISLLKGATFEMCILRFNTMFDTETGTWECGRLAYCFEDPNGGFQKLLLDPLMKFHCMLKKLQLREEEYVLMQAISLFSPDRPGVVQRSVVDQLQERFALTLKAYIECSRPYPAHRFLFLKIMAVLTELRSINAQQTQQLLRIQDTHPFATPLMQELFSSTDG

Compound | Potency [1] | Potency [2] | Potency [3] | Potency [4] | outcome [5] | Potency [6] | Potency [7] | Potency [8] | Potency [9] | Potency [10] | Potency [11] | Potency [12] | Potency [13] | Potency [14] | Potency [15] | max activation [16]
COc1cc2c(cc1OC)-c1cc(=Nc3c(C)cc(C)cc3C)n(C)c(=O)n1CC2 | inactive | inactive | inactive | 29.8 µM (active) | inactive | 9.44 µM (active) | inactive | 6.31 µM (active) | 13.8 µM (active) | 17.4 µM (active) | 1.1 µM (active) | inactive |  |  |  | 
CC1=C(C=O)C(C)(C)CCC1 | inactive | inactive | inactive | inactive |  | 27.3 µM (active) |  |  | inactive |  |  | inactive | inactive |  |  | 
C[Si](NC1CCCCC1)(NC1CCCCC1)NC1CCCCC1 | inactive | inactive | inactive | inactive | inactive | inactive |  |  |  | inactive |  |  | inactive | inactive | inactive | 
C=CCOC(=O)/C=C\C(=O)OCC=C | inactive | inactive | inactive | inactive | inactive | inactive |  |  | inactive |  |  | 28.8 µM (active) | inactive | inactive |  | 
CN1C(=O)CC(C)(c2ccccc2)C1=O (stereo not given) | inactive | inactive | inactive | inactive | inactive | inactive |  |  |  | inactive | inactive | inactive |  | inactive | inactive | 
CCCCCCCC/C=C\CCCCCCCC(=O)OC(CO)CO | inactive | inactive | inactive | inactive | inactive | inactive |  |  |  | 71 µM (active) | 20 µM (active) | 71 µM (active) | inactive |  | 17.8 µM (active) | 
CC(C)OCC1CO1 (stereo not given) | inactive | inactive | inactive | inactive |  | inactive |  |  | inactive | inactive | inactive | inactive | inactive | inactive | inactive | 
CC1=NN(c2ccc(C(=O)O)cc2)C(=O)C1 | inactive | inactive | inactive | inactive |  | inactive |  |  |  | 20 µM (active) | inactive | inactive | inactive | inactive | inactive | 
C=CC(=C)CCCC(C)(C)OC(C)=O | inactive | inactive | inactive | inactive | inactive | inactive |  |  | inactive | inactive | inactive |  | inactive |  | inactive | 
CC(=O)Nc1ccccc1C | inactive |  | inactive | inactive | inactive | inactive |  |  | inactive |  | inactive | inactive | inactive | inactive | inactive | 
COC(=O)c1cc(Cl)ccc1NS(=O)(=O)C(F)(F)F | inactive |  | inactive | inactive | inactive | inactive |  |  | inactive | inactive | inactive | 0.55 µM (active) | inactive | inactive | inactive | 
CO[C@H]1C=CO[C@@]2(C)Oc3c(C)c(O)c4c(O)c(c5c(c4c3C2=O)=NC2(CCN(CC(C)C)CC2)N=5)NC(=O)/C(C)=C\C=C/[C@H](C)[C@H](O)[C@@H](C)[C@@H](O)[C@@H](C)[C@H](OC(C)=O)[C@@H]1C | inactive | 30 µM (active) |  | 53.3 µM (active) |  | 5.98 µM (active) | 0.501 µM (active) | 0.158 µM (active) | 39.1 µM (active) | 39.1 µM (active) |  |  |  | 30 µM (active) | 9.81 µM (active) | -0.473%
